Data taken from PubChem BioAssay (NCATS).
Several values for one entry are separate records, joined by “and”; a condition that tells them apart may be missing. Equal entries are not always repeated. Results filed as inconclusive are left out. Activity calls are given as the source filed them. Unless noted, calls come from the whole dose curve; as a rule, active = well fitted curve in the direction sought with a large enough effect; inconclusive = small, poorly fitted or top-dose-only effect, or another doubt; inactive = no such curve, though single readings can be large; an effect the other way counts as inactive or inconclusive.

Columns and labels:
[1] = AP1 Signaling Pathway (AID 357; active = well fitted curve in either direction with a large enough effect, not every such curve was filed as active;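 note: ME-180 reporter cells stimulated with EGF at its EC50 level; % is set by controls: 0 for no effect and ±100 for the full control effect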); details: ME-180 AP-1-bla reporter, EGF-induced, beta-lactamase ratio, 5 h; at 7.69 µM (top of the series) unless noted
Procedure, shortened: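 Titration-series screen for positive or negative modulators of EC50 EGF-induced signaling in ME-180 cells carrying an AP-1-driven beta-lactamase reporter. After 5 hours at 37 degrees Celsius, CCF4 460nm/530nm emission ratio gave %Activity; AC50 values derived.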

[2] = molecular target: Cytochrome P450 1A2 (Homo sapiens) (UniProt P05177); assay: p450-cyp1a2 (AID 410; calls by dose curve; note: potency is the fitted concentration of half-maximal effect;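 for activity change, negative = inhibition: -100% = full effect of reference inhibitor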)
Cytochrome P450 1A2 (Homo sapiens), sequence (P05177 whole entry, looked up): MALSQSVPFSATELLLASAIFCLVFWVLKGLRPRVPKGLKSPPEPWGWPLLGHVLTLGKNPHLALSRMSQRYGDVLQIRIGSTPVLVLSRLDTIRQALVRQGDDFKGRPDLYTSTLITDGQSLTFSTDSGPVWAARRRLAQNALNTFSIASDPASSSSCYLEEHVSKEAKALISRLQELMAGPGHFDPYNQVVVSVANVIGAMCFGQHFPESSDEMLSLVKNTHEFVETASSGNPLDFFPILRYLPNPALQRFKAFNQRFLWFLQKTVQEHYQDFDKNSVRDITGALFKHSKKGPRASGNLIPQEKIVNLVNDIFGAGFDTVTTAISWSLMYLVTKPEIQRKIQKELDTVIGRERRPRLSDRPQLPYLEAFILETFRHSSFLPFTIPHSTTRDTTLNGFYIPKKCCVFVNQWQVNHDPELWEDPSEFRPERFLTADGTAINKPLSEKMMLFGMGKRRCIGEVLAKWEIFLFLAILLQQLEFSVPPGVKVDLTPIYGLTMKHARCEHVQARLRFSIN
Procedure, shortened: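 O-Demethylation of luciferin 6' methyl ether by human CYP1A2 is monitored as luciferase luminescence. Substrate sits at Km (100uM); enzyme is 20nM. Values are scaled to 57 uM furafylline as maximal inhibition.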

[3] = Stat Signaling Pathway (AID 446; active = well fitted curve in either direction with a large enough effect, not every such curve was filed as active;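 note: ME-180 cervical cancer cells given 40 pM IL-6 alongside compound; SIE-controlled beta-lactamase reporter measured as 460/530 nm FRET emission ratio; % is set by controls: 0 for no effect and ±100 for the full control effect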); details: ME-180 (cervical carcinoma) SIE beta-lactamase reporter, IL-6 stimulated, 5 h
Procedure, shortened: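 Overnight-plated ME-180 cells bearing a STAT Inducible Element beta-lactamase reporter; 5 h co-exposure to compound and 40 pM IL-6; values normalized to 300 pM IL-6 and 125 nM JAK inhibitor controls.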

[4] = molecular target: Glucocorticoid receptor (Homo sapiens) (UniProt P04150); assay: GR-GFP Redistribution (AID 450;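 active = compounds whose dose series gives a full or clear partial fitted curve of increased nuclear translocation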; note: potency is the fitted concentration of half-maximal effect); details: U2OS GR-GFP nuclear translocation, laser cytometry, 2 h
Glucocorticoid receptor (Homo sapiens), sequence (P04150 whole entry, looked up, the tested form may be a part): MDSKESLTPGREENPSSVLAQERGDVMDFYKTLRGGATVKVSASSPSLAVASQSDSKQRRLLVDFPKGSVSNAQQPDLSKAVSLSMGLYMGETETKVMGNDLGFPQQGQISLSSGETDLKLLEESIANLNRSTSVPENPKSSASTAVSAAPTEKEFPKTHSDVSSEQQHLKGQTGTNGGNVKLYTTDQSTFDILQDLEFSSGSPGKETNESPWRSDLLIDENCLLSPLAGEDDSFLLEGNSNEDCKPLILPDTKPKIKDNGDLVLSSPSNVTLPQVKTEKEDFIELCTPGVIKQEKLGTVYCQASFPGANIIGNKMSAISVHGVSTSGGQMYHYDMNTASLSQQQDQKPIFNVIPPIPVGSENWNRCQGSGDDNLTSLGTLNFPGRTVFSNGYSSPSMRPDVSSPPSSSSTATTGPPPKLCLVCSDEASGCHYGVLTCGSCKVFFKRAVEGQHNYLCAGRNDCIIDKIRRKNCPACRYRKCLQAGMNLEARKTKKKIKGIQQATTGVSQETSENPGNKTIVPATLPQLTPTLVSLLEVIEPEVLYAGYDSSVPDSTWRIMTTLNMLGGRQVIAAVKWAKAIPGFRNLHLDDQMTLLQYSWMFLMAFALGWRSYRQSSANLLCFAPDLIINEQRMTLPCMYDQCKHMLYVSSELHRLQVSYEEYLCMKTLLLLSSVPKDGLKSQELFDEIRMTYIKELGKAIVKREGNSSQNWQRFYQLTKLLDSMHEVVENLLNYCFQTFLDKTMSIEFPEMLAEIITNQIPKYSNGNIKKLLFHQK

[5] = molecular target: Glucocorticoid receptor (Homo sapiens) (UniProt P04150); assay: GR-EFC Redistribution (AID 451; calls by dose curve; note: potency is the fitted concentration of half-maximal effect); details: CHO-K1 GR-EFC translocation, beta-gal luminescence, 2 h
Procedure, shortened: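 CHO-K1 cells expressing nuclear EA and GR-ED fragments of b-gal; compounds titrated up to 46 uM final, 2 h at 37 C. GR nuclear translocation read as complemented b-gal luminescence after 1 h RT detection.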

[6] = molecular target: Mitogen-activated protein kinase 10 (Mus musculus) (UniProt Q61831); assay: JNK3 AlphaScreen Assay (AID 530; active = well fitted curve in either direction with a large enough effect, not every such curve was filed as active;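 note: kinase came from lysate of stimulated human HepG2 cells; signal reports phosphorylation of biotinylated GST-cJun 1-79 at Ser73 with 10 µM ATP; % is set by controls: 0 for no effect and ±100 for the full control effect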)
Procedure, shortened: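 Activity was read by AlphaScreen after JNK3-containing HepG2 lysate (cytokine pre-activated) phosphorylated biotinylated GST-cJun with 10 uM ATP at room temperature. Phospho-Ser73 cJun antibody with Protein-A acceptor beads provided detection.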

[7] = molecular target: 3',5'-cyclic-AMP phosphodiesterase 4B (Homo sapiens) (UniProt Q07343); assay: qHTS Assay for Inhibitors of PDE-IV (AID 607; active = well fitted activation curve with a large enough effect in the main read-out, with a control signal flat, not every such curve was filed as active; note: % of control where 0% means no effect)
3',5'-cyclic-AMP phosphodiesterase 4B (Homo sapiens), sequence (Q07343 whole entry, looked up): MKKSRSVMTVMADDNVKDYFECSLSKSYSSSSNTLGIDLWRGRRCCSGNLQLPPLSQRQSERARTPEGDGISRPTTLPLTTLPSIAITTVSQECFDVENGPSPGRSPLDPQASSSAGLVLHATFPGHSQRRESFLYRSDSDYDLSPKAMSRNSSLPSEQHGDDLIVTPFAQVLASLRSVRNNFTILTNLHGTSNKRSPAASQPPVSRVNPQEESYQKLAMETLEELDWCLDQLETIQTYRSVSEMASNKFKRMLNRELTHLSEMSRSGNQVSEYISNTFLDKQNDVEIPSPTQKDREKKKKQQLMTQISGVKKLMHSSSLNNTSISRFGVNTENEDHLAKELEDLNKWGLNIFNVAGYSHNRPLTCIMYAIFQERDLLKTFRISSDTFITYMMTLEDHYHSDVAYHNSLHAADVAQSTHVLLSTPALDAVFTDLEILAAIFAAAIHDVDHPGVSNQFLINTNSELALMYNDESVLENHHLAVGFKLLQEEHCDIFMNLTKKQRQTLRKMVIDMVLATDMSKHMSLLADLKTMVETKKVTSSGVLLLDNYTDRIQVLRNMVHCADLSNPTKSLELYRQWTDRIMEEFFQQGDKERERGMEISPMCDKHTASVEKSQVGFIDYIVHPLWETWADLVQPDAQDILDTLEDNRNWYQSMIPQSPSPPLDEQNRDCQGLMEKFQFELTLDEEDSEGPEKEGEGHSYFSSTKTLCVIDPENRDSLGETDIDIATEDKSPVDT
Procedure, shortened: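 Live HEK293 cells with a modified cyclic nucleotide-gated (CNG) channel report intracellular cAMP via membrane-potential dye fluorescence (ex 535/em 590 nm). Endogenous PDE-IV was targeted. Compounds were tested at up to 22.9 uM final; RO 20-1724 100 uM served as control.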

[8] = molecular target: Guanine nucleotide-binding protein G(i) subunit alpha-1 (Homo sapiens) (UniProt P63096); assay: qHTS Assay for Inhibitors of RGS12 GoLoco Motif Activity (Green Fluorophore) (AID 879);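 note: 0% = labeled peptide with Gαi1 and full inhibition = labeled peptide alone without protein; negative values mean loss of peptide binding seen as reduced polarization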
Guanine nucleotide-binding protein G(i) subunit alpha-1 (Homo sapiens), sequence (P63096 whole entry, looked up): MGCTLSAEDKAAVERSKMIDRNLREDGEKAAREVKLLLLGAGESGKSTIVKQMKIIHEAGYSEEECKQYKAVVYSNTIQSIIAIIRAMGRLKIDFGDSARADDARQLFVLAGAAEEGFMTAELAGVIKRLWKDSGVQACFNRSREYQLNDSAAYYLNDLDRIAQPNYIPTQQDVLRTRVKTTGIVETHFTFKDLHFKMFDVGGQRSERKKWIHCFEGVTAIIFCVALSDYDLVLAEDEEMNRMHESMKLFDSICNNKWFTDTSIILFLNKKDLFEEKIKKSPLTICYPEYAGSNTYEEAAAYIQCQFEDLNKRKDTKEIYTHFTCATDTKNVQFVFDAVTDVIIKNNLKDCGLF
Procedure, shortened: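 A drop in FITC polarization marked displacement of the FITC-tagged RGS12 GoLoco peptide (10 nM) from Gαi1 (50 nM). Compounds were incubated 10 min at room temperature in Tris pH 7.5 buffer containing 150 mM NaCl, 0.1 mM GDP and 0.05% NP40; unlabeled peptide titration served as control.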

[9] = molecular target: Cytochrome P450 3A4 (Homo sapiens) (UniProt P08684); assay: qHTS Assay for Activators of Cytochrome P450 3A4 (AID 885); note: nearly all actives have a fitted effect of over 65% in size
Cytochrome P450 3A4 (Homo sapiens), sequence (P08684 whole entry, looked up): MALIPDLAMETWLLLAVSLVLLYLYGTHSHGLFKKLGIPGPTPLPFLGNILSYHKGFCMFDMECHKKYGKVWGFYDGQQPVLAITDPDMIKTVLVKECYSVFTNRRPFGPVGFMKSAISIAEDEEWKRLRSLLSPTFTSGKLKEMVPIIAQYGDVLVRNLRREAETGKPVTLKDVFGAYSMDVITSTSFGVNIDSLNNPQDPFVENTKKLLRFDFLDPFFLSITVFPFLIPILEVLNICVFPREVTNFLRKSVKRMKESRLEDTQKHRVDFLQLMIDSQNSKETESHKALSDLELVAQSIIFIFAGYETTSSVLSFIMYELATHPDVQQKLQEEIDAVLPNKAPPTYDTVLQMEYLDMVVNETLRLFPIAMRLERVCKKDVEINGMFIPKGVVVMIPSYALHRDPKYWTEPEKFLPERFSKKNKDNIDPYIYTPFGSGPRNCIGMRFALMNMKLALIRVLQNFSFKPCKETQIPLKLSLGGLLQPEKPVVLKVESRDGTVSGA
Procedure, shortened: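 Using 20nM recombinant human CYP3A4 in potassium phosphate (200mM), substrate Luciferin-PPXE at 25uM, luminescent luciferin detection followed a 60-min RT NADPH reaction; data scaled to 57 uM ketoconazole.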

[10] = molecular target: Pyruvate kinase (Leishmania mexicana) (UniProt Q27686); assay: qHTS Validation Assay for Inhibitors of Leishmania Mexicana Pyruvate Kinase (AID 945);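 note: 0% = DMSO only neutral control wells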
Pyruvate kinase (Leishmania mexicana), sequence (Q27686 2-499 E452W): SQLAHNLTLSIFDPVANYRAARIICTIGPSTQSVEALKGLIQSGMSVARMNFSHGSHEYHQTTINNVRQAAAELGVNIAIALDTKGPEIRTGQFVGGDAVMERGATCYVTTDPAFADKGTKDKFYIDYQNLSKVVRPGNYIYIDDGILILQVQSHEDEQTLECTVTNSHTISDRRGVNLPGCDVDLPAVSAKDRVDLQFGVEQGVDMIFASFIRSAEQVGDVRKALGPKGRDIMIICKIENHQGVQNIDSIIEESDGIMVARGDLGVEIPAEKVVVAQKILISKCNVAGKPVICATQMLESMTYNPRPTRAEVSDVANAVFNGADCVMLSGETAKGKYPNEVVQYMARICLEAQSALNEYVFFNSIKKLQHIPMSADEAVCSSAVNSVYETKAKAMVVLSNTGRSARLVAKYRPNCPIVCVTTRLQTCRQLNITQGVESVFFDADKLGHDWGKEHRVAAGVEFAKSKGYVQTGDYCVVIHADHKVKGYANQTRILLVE
Procedure, shortened: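 Luminescent ATP detection (PKLight) after a 1 h room-temperature reaction of 0.2 nM LmPYK E451W mutant with 0.5 mM PEP and 0.1 mM ADP at pH 7.2. Activity is normalized to DMSO-only control wells.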

[11] = molecular target: Pyruvate kinase PKM (Homo sapiens) (UniProt P14618); assay: qHTS Assay for Activators of Human Muscle Pyruvate Kinase (AID 954; active = well fitted curve in the direction sought with a large enough effect, not every such curve was filed as active;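 note: 0% = uninhibited enzyme and -100% = no enzyme or full thiadiazolimine inhibition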)
Pyruvate kinase PKM (Homo sapiens), sequence (P14618 whole entry, looked up): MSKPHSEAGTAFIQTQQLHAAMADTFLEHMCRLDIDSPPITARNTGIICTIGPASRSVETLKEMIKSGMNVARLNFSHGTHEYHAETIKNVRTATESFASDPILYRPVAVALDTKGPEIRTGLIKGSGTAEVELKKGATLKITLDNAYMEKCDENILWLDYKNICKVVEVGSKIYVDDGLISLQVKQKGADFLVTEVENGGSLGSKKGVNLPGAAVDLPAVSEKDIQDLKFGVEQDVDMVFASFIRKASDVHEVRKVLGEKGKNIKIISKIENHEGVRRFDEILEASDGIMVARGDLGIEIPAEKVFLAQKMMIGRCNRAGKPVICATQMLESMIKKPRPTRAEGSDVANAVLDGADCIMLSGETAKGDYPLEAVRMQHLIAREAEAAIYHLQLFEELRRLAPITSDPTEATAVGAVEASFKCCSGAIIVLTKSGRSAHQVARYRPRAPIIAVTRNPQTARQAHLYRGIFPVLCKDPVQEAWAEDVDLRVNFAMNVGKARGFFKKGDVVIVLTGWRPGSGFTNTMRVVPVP
Procedure, shortened: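 Screening used highly purified human pyruvate kinase M2 under submaximal activity, with PEP at its Km and ADP below Km. After an hour at room temperature, ATP was read by luciferase luminescence.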

[12] = molecular target: Alpha-galactosidase A (Homo sapiens) (UniProt P06280); assay: Counterscreen for Glucocerebrosidase Inhibitors: qHTS Assay for Human alpha-Galactosidase at pH 4.5 (AID 992); note: 0% is about no effect
Alpha-galactosidase A (Homo sapiens), sequence (P06280 whole entry, looked up): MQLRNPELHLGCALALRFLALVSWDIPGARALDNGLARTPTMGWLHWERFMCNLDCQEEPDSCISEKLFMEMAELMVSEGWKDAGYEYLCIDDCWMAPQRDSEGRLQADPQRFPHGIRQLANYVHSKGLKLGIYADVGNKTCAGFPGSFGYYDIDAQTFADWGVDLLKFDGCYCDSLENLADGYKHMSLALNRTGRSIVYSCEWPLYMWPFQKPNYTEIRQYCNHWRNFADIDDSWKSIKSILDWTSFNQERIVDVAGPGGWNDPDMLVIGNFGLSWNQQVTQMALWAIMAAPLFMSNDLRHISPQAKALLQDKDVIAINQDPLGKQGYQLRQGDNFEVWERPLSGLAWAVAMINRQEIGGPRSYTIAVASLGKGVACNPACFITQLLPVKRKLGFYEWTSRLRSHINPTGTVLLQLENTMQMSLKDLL
Procedure, shortened: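 Each compound is preincubated briefly with 2 nM enzyme before substrate addition (80 uM); plates then sit 20 min at ambient temperature, are quenched with 1M NaOH/1M glycine, and read fluorometrically.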

[13] = molecular target: alpha-glucosidase (Oryza sativa, rice) (UniProt Q653V4); assay: Counterscreen for Glucocerebrosidase Inhibitors: qHTS Assay for Rice alpha-Glucosidase at pH 5.0 (AID 997);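 note: 0% = full activity with enzyme and -100% = basal without enzyme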
Procedure, shortened: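 Endpoint fluorogenic assay at pH 5.0: compounds (0.7 nM to 77 uM) titrated against 4 nM rice enzyme and 400 uM 4-MU-alpha-glucoside for 20 min at room temperature; NaOH/glycine stop, read ex 365/em 440 nm, Hill-fitted AC50.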

[14] = NFAT Signaling Pathway (AID 444; active = well fitted curve in either direction with a large enough effect, not every such curve was filed as active;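 note: carbachol stimulus at about its EC50 of 1 µM final; % is set by controls: 0 for no effect and ±100 for the full control effect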); details: Jurkat NFAT-bla M1, carbachol, beta-lactamase ratio, 5 h; at 7.69 µM (top of the series) unless noted
Procedure, shortened: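 Jurkat cells with NFAT-driven β-lactamase reporter and co-expressed M1 receptor, stimulated with carbachol (final 1 uM, ~EC50), compound titration, 5 h at 37 °C. CCF4 loaded 1 h at RT; 460/530 nm ratio gave %activity and AC50.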

[15] = molecular target: Cytochrome P450 2D6 (Homo sapiens) (UniProt P10635); assay: qHTS Assay for Inhibitors and Substrates of Cytochrome P450 2D6 (AID 891);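 note: luciferin methyl ether substrate demethylated by CYP2D6 with NADPH regeneration; % is set by controls: 0 for no effect and ±100 for the full control effect; nearly all actives have a fitted effect of over 60% in size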
Procedure, shortened: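 Luminescent read-out of luciferin formed by 5 nM human CYP2D6 demethylating 30 uM Luciferin-ME EGE (Km level) over 60 min at room temperature after NADPH regeneration addition. Data normalized to full inhibition by 1.43 uM quinidine.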

[16] = molecular target: Cytochrome P450 2C19 (Homo sapiens) (UniProt P33261); assay: qHTS Assay for Inhibitors and Substrates of Cytochrome P450 2C19 (AID 899); note: % is set by controls: 0 for no effect and ±100 for the full control effect; nearly all actives have a fitted effect of over 60% in size
Procedure, shortened: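 Signal comes from luciferase acting on luciferin released by CYP2C19-mediated hydroxylation of Luciferin-H EGE, 10uM (KM). Assay mix: 5nM enzyme, 50mM KPO4; 60 min at 37C with NADPH regeneration. Data normalized against 57uM ketoconazole.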

[17] = molecular target: Muscarinic acetylcholine receptor M1 (Rattus norvegicus) (UniProt P08482); assay: qHTS Assay for Antagonists of Acetylcholine Muscarinic M1 Receptor: Kinetic Measurement of Intracellular Calcium Response (AID 943); note: nearly all actives have a fitted effect of over 75% in size; note: potency is the fitted concentration of half-maximal effect;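 for activity change, negative = inhibition: Fluo-4 calcium signal as peak divided by basal fluorescence over 4 min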
Muscarinic acetylcholine receptor M1 (Rattus norvegicus), sequence (P08482 whole entry, looked up): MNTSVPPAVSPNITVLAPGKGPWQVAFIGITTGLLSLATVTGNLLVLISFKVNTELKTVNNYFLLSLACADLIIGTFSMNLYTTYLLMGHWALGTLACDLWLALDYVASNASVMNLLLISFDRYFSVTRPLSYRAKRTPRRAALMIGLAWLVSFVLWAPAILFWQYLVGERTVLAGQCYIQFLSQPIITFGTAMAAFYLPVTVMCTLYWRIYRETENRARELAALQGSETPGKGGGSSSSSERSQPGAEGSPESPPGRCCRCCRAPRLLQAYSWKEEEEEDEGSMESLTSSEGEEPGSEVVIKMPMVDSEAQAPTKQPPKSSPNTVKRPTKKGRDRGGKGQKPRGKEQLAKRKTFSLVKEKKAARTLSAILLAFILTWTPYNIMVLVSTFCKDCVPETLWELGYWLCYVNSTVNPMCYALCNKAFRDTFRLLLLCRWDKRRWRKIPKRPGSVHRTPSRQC
Procedure, shortened: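 Antagonism is measured as inhibition of the carbachol-evoked calcium rise in CHO cells transfected with rat M1. Cells are dye-loaded, exposed to compound for 10 min, then stimulated with 100 nM carbachol (EC80).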

[18] = qHTS Assay for Identification of Small Molecule Agonists for Thrombopoietin (TPO) Signaling Pathway (AID 917); note: % is set by controls: 0 for no effect and ±100 for the full control effect
Procedure, shortened: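 Stimulation at the TPO EC50 (26 pM final) was used to detect activators. Ba/F3 mouse cells bearing human TPO receptor and a luciferase reporter under the Glycoprotein IIb promoter were exposed to compounds for 24 hrs at 37 C.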

[19] = molecular target: Muscarinic acetylcholine receptor M1 (Rattus norvegicus) (UniProt P08482); assay: qHTS Assay for Antagonists of Acetylcholine Muscarinic M1 Receptor: Measurement of IP-One Response (AID 944); note: nearly all actives have a fitted effect of over 75% in size
Procedure, shortened: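 Antagonist mode with rat M1 receptor transfected into CHO cells. Compound is added first for 10 min, carbachol at its EC80 follows for 30 min, and lysis reagents then allow TR-FRET detection of accumulated IP1.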

CC(C)C[C@H]1C(=O)N2CCC[C@@H]2[C@]2(O)O[C@](NC(=O)[C@H]3C=C4c5cccc6[nH]c(Br)c(c56)C[C@H]4N(C)C3)(C(C)C)C(=O)N12
inactive: activity change, negative = inhibition [1] -28.4% [at 17.2 µM] | Potency [2] | activity, negative = inhibition ([3]; at 17.2 µM (top of the series)) -20.4% | activity, negative = inhibition ([3]; at 38 µM (top of the series)) -18.7% | Potency [4] > 46 µM and > 20.6 µM | Potency [5] > 46 µM and > 20.6 µM | Potency [6] | Potency [7] | outcome [8] | Potency [9] | outcome [10] | outcome [11] | outcome [12] | Potency [13]

C[C@@]12C(=O)OC(=O)[C@@]1(C)[C@H]1CC[C@@H]2O1
active: activity change, negative = inhibition [1] -102% [at 38 µM] | activity change, negative = inhibition [14] -104% [at 38 µM]
inactive: Potency [2] | Potency [5] > 46 µM | Potency [6] | Potency [7] | Potency [9] | Potency [15] | Potency [16] | outcome [10] | outcome [11] | outcome [12] | Potency [13]

O=S(=O)(NCCNC/C=C\c1ccc(Br)cc1)c1cccc2cnccc12
active: Potency [2] 2 µM | Potency [17] 14.1 µM
inactive: activity change, negative = inhibition [1] 2.61% [at 38 µM] | activity change, negative = inhibition [14] -7.5% [at 38 µM] | Potency [4] > 46 µM | Potency [5] > 46 µM | Potency [6] | outcome [8] | outcome [10] | outcome [11] | outcome [12] | Potency [13]

C=C(NC(=O)C(=C)NC(=O)c1csc(C2=N[C@@H]3c4csc(n4)[C@@H]4NC(=O)c5csc(n5)[C@@H]([C@](C)(O)[C@H](C)O)NC(=O)[C@@H]5CSC(=N5)/C(=C/C)NC(=O)[C@@H]([C@H](C)O)NC(=O)c5csc(n5)[C@]3(CC2)NC(=O)[C@@H](C)NC(=O)C(=C)NC(=O)[C@@H](C)NC(=O)[C@@H]([C@@H](C)CC)N[C@H]2C=Cc3c([C@H](C)O)cc(nc3[C@@H]2O)C(=O)O[C@H]4C)n1)C(N)=O
inactive: activity change, negative = inhibition [1] -15.7% [at 17.2 µM] | Potency [2] | activity, negative = inhibition ([3]; at 7.69 µM (top of the series) unless noted) -4.53% [at 17.2 µM] | Potency [4] > 20.6 µM | Potency [5] > 20.6 µM | Potency [6] | Potency [7]

CC[C@H](C)[C@@H]1O[C@]2(CC[C@@H]1C)C[C@H]1C[C@H](CC=C(C)[C@@H](O[C@H]3C[C@H](OC)[C@H](O[C@H]4C[C@H](OC)[C@H](O)[C@H](C)O4)[C@H](C)O3)[C@@H](C)C=CC=C3CO[C@@H]4[C@@H](O)C(C)=C[C@H](C(=O)O1)[C@@]34O)O2
inactive: activity change, negative = inhibition [1] -14% [at 38 µM] | Potency [2] | activity change, negative = inhibition [14] -10.6% [at 38 µM] | Potency [4] > 46 µM | Potency [5] > 46 µM | Potency [7] | Potency [9] | outcome [10] | outcome [11] | outcome [12] | Potency [13]

N.N.N.N.N.N.N.N.N.N.N.N.N.N.O.O.[Ru].[Ru].[Ru]
inactive: activity change, negative = inhibition [1] 17.6% [at 38 µM] | Potency [2] | activity change, negative = inhibition [14] -5.33% [at 38 µM] | Potency [4] > 46 µM | Potency [6] | Potency [7] | outcome [8] | outcome [18] | Potency [17] | Potency [19] | outcome [11] | outcome [12] | Potency [13]
